Measurements from the supplement of paper PMC6897291.
Where a name gives a salt, the structure may show the parent alone.

How the values were obtained:
U-2932 [1] = assay: growth inhibition by drug alone (1 - RLU/untreated control) (fraction); higher = stronger inhibition; settings: 177Lu-lilotomab satetraxetan 0 ug/ml
Method in brief: (§1)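 With or without 18 h pretreatment by a radiolabelled anti-CD37 antibody conjugate (~600 MBq/mg; 0.5 µg/ml RIVA, 1 µg/ml U-2932), RIVA and U-2932 cells were washed and plated at 3,000 cells/well. Pre-printed compound doses were 10/100 nM for RIVA and 10/1,000 nM for U-2932. Growth inhibition uses RealTime-Glo RLU relative to the untreated no-drug wells. The calculation is 1 − RLU/mean of 48 such wells per plate, with reads daily from day 3 after 1 h at 37°C.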

RIVA [2] = assay: as above; settings: 177Lu-lilotomab satetraxetan 0 ug/ml
Method in brief: as §1

U-2932 [3] = assay: growth inhibition by drug plus 177Lu-lilotomab satetraxetan (1 - RLU/untreated control) (fraction); higher = stronger inhibition; settings: 177Lu-lilotomab satetraxetan 1 ug/ml
Method in brief: as §1

RIVA [4] = assay: as above; settings: 177Lu-lilotomab satetraxetan 0.5 ug/ml
Method in brief: as §1

| Compound | growth inhibition by drug alone (U-2932 [1]; 10 nM, time (day): 3) | growth inhibition by drug alone (U-2932 [1]; 10 nM, time (day): 4) | growth inhibition by drug alone (U-2932 [1]; 10 nM, time (day): 5) | growth inhibition by drug alone (U-2932 [1]; 10 nM, time (day): 6) | growth inhibition by drug alone (U-2932 [1]; 1000 nM, time (day): 3) | growth inhibition by drug alone (U-2932 [1]; 1000 nM, time (day): 4) | growth inhibition by drug alone (U-2932 [1]; 1000 nM, time (day): 5) | growth inhibition by drug alone (U-2932 [1]; 1000 nM, time (day): 6) | growth inhibition by drug alone (RIVA [2]; 10 nM, time (day): 3) | growth inhibition by drug alone (RIVA [2]; 10 nM, time (day): 4) | growth inhibition by drug alone (RIVA [2]; 10 nM, time (day): 5) | growth inhibition by drug alone (RIVA [2]; 10 nM, time (day): 6) | growth inhibition by drug alone (RIVA [2]; 100 nM, time (day): 3) | growth inhibition by drug alone (RIVA [2]; 100 nM, time (day): 4) | growth inhibition by drug alone (RIVA [2]; 100 nM, time (day): 5) | growth inhibition by drug alone (RIVA [2]; 100 nM, time (day): 6) | growth inhibition by drug plus 177Lu-lilotomab satetraxetan (U-2932 [3]; 10 nM, time (day): 3) | growth inhibition by drug plus 177Lu-lilotomab satetraxetan (U-2932 [3]; 10 nM, time (day): 4) | growth inhibition by drug plus 177Lu-lilotomab satetraxetan (U-2932 [3]; 10 nM, time (day): 5) | growth inhibition by drug plus 177Lu-lilotomab satetraxetan (U-2932 [3]; 10 nM, time (day): 6) | growth inhibition by drug plus 177Lu-lilotomab satetraxetan (U-2932 [3]; 1000 nM, time (day): 3) | growth inhibition by drug plus 177Lu-lilotomab satetraxetan (U-2932 [3]; 1000 nM, time (day): 4) | growth inhibition by drug plus 177Lu-lilotomab satetraxetan (U-2932 [3]; 1000 nM, time (day): 5) | growth inhibition by drug plus 177Lu-lilotomab satetraxetan (U-2932 [3]; 1000 nM, time (day): 6) | growth inhibition by drug plus 177Lu-lilotomab satetraxetan (RIVA [4]; 10 nM, time (day): 3) | growth inhibition by drug plus 177Lu-lilotomab satetraxetan (RIVA [4]; 10 nM, time (day): 4) | growth inhibition by drug plus 177Lu-lilotomab satetraxetan (RIVA [4]; 10 nM, time (day): 5) | growth inhibition by drug plus 177Lu-lilotomab satetraxetan (RIVA [4]; 10 nM, time (day): 6) | growth inhibition by drug plus 177Lu-lilotomab satetraxetan (RIVA [4]; 100 nM, time (day): 3) | growth inhibition by drug plus 177Lu-lilotomab satetraxetan (RIVA [4]; 100 nM, time (day): 4) | growth inhibition by drug plus 177Lu-lilotomab satetraxetan (RIVA [4]; 100 nM, time (day): 5) | growth inhibition by drug plus 177Lu-lilotomab satetraxetan (RIVA [4]; 100 nM, time (day): 6) |
| --- | --- | --- | --- | --- | --- | --- | --- | --- | --- | --- | --- | --- | --- | --- | --- | --- | --- | --- | --- | --- | --- | --- | --- | --- | --- | --- | --- | --- | --- | --- | --- | --- |
| Cc1ccc(-c2csc3ncnc(SCCC(=O)O)c23)cc1 | 0.0174 | -0.014 | -0.0343 | -0.0333 | -0.00216 | -0.0356 | -0.0409 | 0.0278 | -0.135 | -0.215 | -0.266 | -0.425 | -0.333 | -0.33 | -0.376 | -0.529 | -0.0558 | -0.00644 | 0.0127 | 0.0699 | -0.0374 | 0.018 | 0.0424 | 0.16 | 0.458 | 0.495 | 0.522 | 0.525 | 0.365 | 0.436 | 0.45 | 0.472 |
| CC/C(=C(\c1ccccc1)c1ccc(OCCN(C)C)cc1)c1ccccc1 [Tamoxifen Citrate (Nolvadex)] | 0.0699 | 0.0582 | -0.0313 | -0.0576 | 0.106 | 0.0715 | -0.0226 | 0.0641 | 0.0612 | 0.0931 | 0.0782 | -0.0872 | 0.551 | 0.381 | 0.352 | 0.322 | 0.0801 | 0.126 | 0.2 | 0.206 | 0.075 | 0.103 | 0.172 | 0.27 | 0.602 | 0.651 | 0.667 | 0.656 | 0.78 | 0.78 | 0.788 | 0.802 |
| CCc1cncnc1N1CCN(Cc2nc3ccc(C(F)(F)F)cc3[nH]2)CC1 | 0.0983 | 0.0884 | -0.0751 | -0.108 | 0.0626 | 0.102 | 0.0246 | -0.253 | 0.00505 | -0.0231 | -0.0829 | -0.347 | -0.0601 | -0.0865 | -0.0867 | -0.192 | 0.00491 | 0.0254 | 0.0426 | 0.0627 | -0.00879 | 0.086 | 0.0686 | 0.0567 |  |  |  |  |  |  |  |  |
| COc1cc2ncnc(Nc3ccc(F)c(Cl)c3)c2cc1OCCCN1CCOCC1 [Gefitinib (Iressa)] | 0.0523 | -0.0185 | -0.0608 | -0.248 | -0.147 | -0.0975 | -0.157 | -0.226 | -0.00639 | -0.111 | -0.168 | -0.438 | -0.234 | -0.33 | -0.334 | -0.479 | -0.0292 | -0.0156 | -0.0275 | 0.0384 | -0.218 | -0.0647 | -0.0381 | 0.0874 | 0.402 | 0.522 | 0.546 | 0.553 | 0.408 | 0.485 | 0.503 | 0.494 |
| CO[C@H]1C[C@@H]2CC[C@@H](C)[C@@](O)(O2)C(=O)C(=O)N2CCCC[C@H]2C(=O)O[C@H]([C@H](C)C[C@@H]2CC[C@@H](O)[C@H](OC)C2)CC(=O)[C@H](C)/C=C(\C)[C@@H](O)[C@@H](OC)C(=O)[C@H](C)C[C@H](C)/C=C/C=C/C=C/1C [Rapamycin (Sirolimus)] | 0.724 | 0.686 | 0.609 | 0.544 | 0.737 | 0.722 | 0.658 | 0.599 | 0.777 | 0.792 | 0.785 | 0.748 | 0.8 | 0.833 | 0.827 | 0.803 | 0.692 | 0.666 | 0.631 | 0.623 | 0.703 | 0.69 | 0.662 | 0.657 |  |  |  |  |  |  |  |  |
| COc1ccccc1OCC(O)CN1CCN(CC(=O)Nc2c(C)cccc2C)CC1 (stereo not given) [Ranolazine (Ranexa)] | 0.0363 | 0.0222 | -0.0749 | -0.119 | -0.0415 | -0.0106 | -0.0786 | -0.23 | 0.0348 | -0.0338 | -0.102 | -0.328 | -0.11 | -0.146 | -0.161 | -0.223 | -0.0197 | 0.00637 | 0.00274 | 0.118 | -0.0847 | 8.82e-05 | -0.0142 | -0.000571 |  |  |  |  |  |  |  |  |
| Cc1[nH]c2ccccc2c1CCNCc1ccc(/C=C/C(=O)NO)cc1 [Panobinostat] | 0.545 | 0.448 | 0.353 | 0.31 | 0.98 | 0.982 | 0.982 | 0.983 | 0.637 | 0.535 | 0.447 | 0.328 | 0.977 | 0.977 | 0.975 | 0.975 | 0.585 | 0.524 | 0.461 | 0.445 | 0.979 | 0.981 | 0.983 | 0.986 | 0.93 | 0.93 | 0.939 | 0.944 | 0.987 | 0.988 | 0.988 | 0.987 |
| CN1CC[C@H](c2c(O)cc(O)c3c(=O)cc(-c4ccccc4Cl)oc23)[C@H](O)C1 [Flavopiridol hydrochloride] | -0.0754 | -0.0311 | -0.0181 | 0.00401 | 0.957 | 0.967 | 0.974 | 0.979 | -0.111 | -0.116 | -0.189 | -0.255 | 0.504 | 0.533 | 0.499 | 0.385 | -0.0108 | 0.0505 | 0.0958 | 0.189 | 0.965 | 0.972 | 0.978 | 0.983 | 0.521 | 0.567 | 0.566 | 0.567 | 0.615 | 0.69 |  |  |
